Source: PubChem BioAssay (National Center for Advancing Translational Sciences (NCATS))
Shown are actives, neighbours in structure and some others; about 5.6% of the full set was active somewhere.
RORgamma inh: blocks mouse ROR gamma transcriptional activity | Drosophila S2 Gal4-RORgamma UAS-luciferase reporter, 20 h | Potency, µM (titrated, usually from 53.6 µM), hits mostly inhibitors | actives 5.4% (n = 310,000); further: nearly all actives have a fitted effect of over 60% in size
Target sequence (P51450 whole entry, looked up, the tested form may be a part): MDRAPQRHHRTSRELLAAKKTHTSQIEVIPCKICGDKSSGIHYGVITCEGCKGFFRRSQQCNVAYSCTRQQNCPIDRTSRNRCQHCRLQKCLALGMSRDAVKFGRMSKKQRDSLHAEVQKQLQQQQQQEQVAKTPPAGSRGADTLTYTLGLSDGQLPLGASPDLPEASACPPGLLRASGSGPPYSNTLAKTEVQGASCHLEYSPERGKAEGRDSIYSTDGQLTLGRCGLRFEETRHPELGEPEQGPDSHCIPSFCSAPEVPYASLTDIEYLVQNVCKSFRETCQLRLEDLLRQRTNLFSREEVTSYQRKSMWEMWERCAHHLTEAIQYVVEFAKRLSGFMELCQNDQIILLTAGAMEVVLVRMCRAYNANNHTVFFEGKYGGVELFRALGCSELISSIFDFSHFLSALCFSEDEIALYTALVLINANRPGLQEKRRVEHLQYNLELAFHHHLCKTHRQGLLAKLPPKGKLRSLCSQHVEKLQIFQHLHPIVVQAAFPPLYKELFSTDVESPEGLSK
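Stably transfected Drosophila Schneider cells are the test system, with ROR gamma fused to Gal4 and luciferase under UAS control; luminescence is read after 20 hr of 700 uM copper sulfate induction at ambient temperature.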
CtBP-E1A blk: CtBP/E1A binding inhibition | AlphaScreen GST-E1A/His-CtBP binding, 1536-well; stronger effect = lower value | activity change, % (concentration not given with the values) | actives 0.49% (n = 340,000); in the data active means activity change below about -65%; inconclusive means mostly about -30% to -63%
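In 5 uL wells, 23 nL compound meets equimolar GST-E1A and His-CtBP (5X stock 125 nM each) for 2 h, 37 °C. Beads (5X, 50 ug/mL) then 1 h, 37 °C, dark.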
VP16 counter: inhibits Gal4-VP16 luciferase reporter, ROR gamma counter-screen; Drosophila S2 Gal4-VP16 UAS-luciferase, luminescence, 20 h; Potency, µM (highest dose often 53.6 µM), hits mostly inhibitors; actives 3.5% (n = 310,000); AID 2546;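 further: Gal4-VP16 expression switched on by copper sulfate through the metallothionein promoter; nearly all actives have a fitted effect of over 50% in size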
PKM2 activator: increases activity of human pyruvate kinase M2 | purified PKM2, Kinase-Glo ATP luminescence, activation; response scale: 0% is enzyme alone, no compound | Potency, µM (highest dose often 57.5 µM), most hits filed as activators | AID 1631 | actives 0.34% (n = 260,000); further: nearly all actives have a fitted effect of over 55% in size
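Purified hPK-M2 (>95% pure) converted ADP (0.1 mM final) to ATP with 0.5 mM PEP in 50 mM imidazole pH7.2, KCl, MgCl2, Tween 20, BSA; 1 h at room temperature. ATP detected by Kinase-Glo luminescence.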
Six1-Eya2 inh: blocks human Six1 binding to Eya2; activity change, % (test concentration not listed); actives 0.56% (n = 360,000); Q15475+O00167; AlphaScreen GST-Six1/His-Eya2 binding, biochemical; stronger effect = lower value; AID 651725; in the data active means activity change below about -65%; inconclusive means mostly about -30% to -63%
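Compounds are tested against tagged Six1 and Eya2 proteins bridged by glutathione donor and nickel acceptor beads; after a one-hour incubation at 37 °C without light, AlphaScreen emission is recorded.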
Of the large screens only hits and unclear results are named; the others gave an inactive call; ! = repeats disagree. Unless noted, the call rests on the fitted dose curve; in most records, active means well fitted curve in the direction sought with a large enough effect; inconclusive means small, poorly fitted or top-dose-only effect, or another doubt; inactive means no such curve, though single readings can be large; an effect the other way counts as inactive or inconclusive.

Cc1cccc(CNc2cc(-c3ccccc3C)ncn2)c1	none (no result: CtBP-E1A blk, PKM2 activator, Six1-Eya2 inh)
COc1cc(NC(=O)c2cc3ccccc3cc2O)c(OC)cc1Cl	RORgamma inh inconclusive (no result: CtBP-E1A blk)
O=C(O)c1ccc(Nc2nc(-c3ccccc3)nc3ccccc23)cc1	Six1-Eya2 inh inconclusive (no result: CtBP-E1A blk, PKM2 activator)
O=C(CSC(=S)N1CCOCC1)Nc1nc(=O)c2ccccc2s1	RORgamma inh 12.6µM, VP16 counter 10µM (no result: CtBP-E1A blk, Six1-Eya2 inh)
O=C(COC(=O)CNC(=O)c1ccccc1Cl)Nc1ncc(C(F)(F)F)cc1Cl	none
NNC(=O)c1cc(-c2ccc(O)cc2)nc2ccc(Br)cc12	RORgamma inh 13µM, VP16 counter inconclusive (no result: CtBP-E1A blk)
CCOC(=O)c1c(NC(=O)c2cccc(N3C(=O)CCC3=O)c2)sc(C)c1C	RORgamma inh inconclusive
COCCNC(=O)CSc1nnc(NC(=O)C2CC(=O)N(c3ccccc3OC)C2)s1 (stereo not drawn)	none
Cc1ccc(Cl)cc1NC(=O)CCC(=O)NCc1ccco1	none
COc1ccc(CNC(=S)Nc2ccc3nc(N4CCOCC4)cc(C)c3c2)cc1	RORgamma inh 10µM
CCOC(=O)c1cnc(-n2nc(C)cc2C)nc1NC1CCCC1	none
CC(OC(=O)CCC1CCCC1)C(=O)Nc1ccccc1[N+](=O)[O-] (stereo not drawn)	Six1-Eya2 inh inconclusive (no result: RORgamma inh, VP16 counter, PKM2 activator)
CC(=O)Nc1nnc(C2=COCCO2)o1	none
CCOC(=O)CSc1nnc(NC(=O)c2ccc3c(c2)OCO3)s1	RORgamma inh 11µM, VP16 counter 16µM
COc1cc(CC(=O)NCCCc2ccccc2)cc(OC)c1OC	none
CN(C)CCn1c(NC(=O)c2ccc(Cl)cc2)nc2ccccc21	RORgamma inh 1.1µM, VP16 counter 1.4µM
COCCNC(=O)NC1(C(F)(F)F)Oc2ccc(Cl)cc2O1 (stereo not drawn)	RORgamma inh inconclusive, VP16 counter inconclusive
Fc1ccc(CNC(=S)NC2CCCCC2)cc1	RORgamma inh 5µM, VP16 counter 11µM (no result: CtBP-E1A blk)
Cn1c(C2CCCCC2)nc2ccccc21	RORgamma inh 11µM, VP16 counter inconclusive
COc1ccc(NC(=O)Nc2ccc3c(c2)OCO3)c(C)c1	none
CCOc1ccc(CCNC(=O)CSCC(=O)Nc2cccc(C)c2)cc1OCC	none (no result: RORgamma inh, VP16 counter, PKM2 activator)
COC(=O)C1CCc2c(ccc3c2CCCC3)C1=O (stereo not drawn)	none (no result: RORgamma inh, VP16 counter, PKM2 activator)
O=c1c2c3c(sc2nc2n1CCCCC2)C(O)CCC3 (stereo not drawn)	none
CCOC(=O)c1c(NC(=S)NCc2ccccc2)sc2c1CCN(C(=O)OCC)C2	RORgamma inh 2µM, VP16 counter 4.5µM
Cc1ccccc1-c1nc2c3ccccc3nc(=S)n2[nH]1	RORgamma inh 0.282µM, VP16 counter 1µM (no result: PKM2 activator)
CCOC(=O)c1sc(NC(=S)NC(=O)C2CCCC2)cc1C	RORgamma inh 4.47µM, VP16 counter 3.16µM
Cc1sc2nc(-c3ccccn3)[nH]c(=O)c2c1-c1ccccc1	RORgamma inh 1.1µM, CtBP-E1A blk -83, VP16 counter 4.5µM, Six1-Eya2 inh inconclusive
O=C1OCCC1Sc1nnc(-c2ccc3c(c2)OCO3)o1 (stereo not drawn)	RORgamma inh 10µM, VP16 counter inconclusive
Cc1ccc(S(=O)(=O)Nc2ccc(C(OC(=O)c3ccccc3[N+](=O)[O-])(C(F)(F)F)C(F)(F)F)cc2)cc1	none
COc1ccc(CC(=O)Nc2cccc(S(=O)(=O)N3CCCCCC3)c2)cc1OC	VP16 counter 11.2µM
COc1ccc(CCNc2nc(=S)[nH]c3cc(OC)c(OC)cc23)cc1OC	RORgamma inh 10µM, VP16 counter inconclusive, Six1-Eya2 inh -88 (no result: CtBP-E1A blk)
O=C(NCc1ccccn1)c1ccc(NS(=O)(=O)c2cccc([N+](=O)[O-])c2)cc1	none (no result: RORgamma inh, VP16 counter, PKM2 activator)
COc1ccc(C(C(=O)NC2CCCC2)N(Cc2cccnc2)C(=O)Cc2cccs2)c(OC)c1 (stereo not drawn)	RORgamma inh 10µM
CCn1c(CN2CCN(c3ccc(Cl)cc3)CC2)nc2ccccc21	RORgamma inh 10µM, VP16 counter 8.9µM
Clc1c(Cl)c(Cl)c2n[nH]nc2c1Cl	none
CCOc1ccc(CNC(=S)NCc2ccc(OCC)cc2)cc1	RORgamma inh 10µM, VP16 counter inconclusive
O=C(Nc1nc2ccccc2n1CCN1CCOCC1)c1ccccc1	RORgamma inh 2.8µM, VP16 counter 3.5µM
Cc1cccnc1N(C(=O)Nc1ccccc1)C1=NCC(C)(C)S1	RORgamma inh 10µM, VP16 counter inconclusive
CCCCCn1c(=O)c(-c2nc3ccccc3[nH]2)c(O)c2ccccc21	RORgamma inh 1.6µM, VP16 counter 7.9µM
CN(C)c1cccc(-c2nnc(SCCCC#N)o2)c1	RORgamma inh 11µM, VP16 counter inconclusive
O=C(Nc1ncc([N+](=O)[O-])s1)c1ccc2c(c1)OCO2	RORgamma inh 1.8µM, VP16 counter 2.5µM
CC[n+]1c(/C=C2/C=C(C)CC(C)C2)sc2ccccc21 (stereo not drawn)	none
Cc1cc(/C=N/NC(=O)c2cccc([N+](=O)[O-])c2)c(C)n1-c1ccccc1	RORgamma inh 3.5µM, CtBP-E1A blk inconclusive, VP16 counter 4.5µM
Cc1cc2ncn(CC(O)COc3cccc(C(=O)O)c3)c2cc1C (stereo not drawn)	none
CC(/C=C/c1ccccc1)=N/NC(=O)c1nc2nc(C)cc(C)n2n1	RORgamma inh inconclusive (no result: CtBP-E1A blk, PKM2 activator)
C=CCNC(=S)Nc1sc2c(c1C(=O)OCC)CCN(C(=O)OCC)C2	RORgamma inh 2.5µM, VP16 counter 6.3µM
Cc1ccc(-c2cn3c(=O)cc(C)[nH]c3n2)cc1	RORgamma inh 7.94µM, VP16 counter 7.94µM
O=[N+]([O-])c1cccc(-c2ccc3nnc(SCc4cccnc4)n3n2)c1	none (no result: RORgamma inh, VP16 counter, PKM2 activator)
Cc1ccc(NC(=O)CCc2ccccc2)cc1C	none (no result: RORgamma inh, VP16 counter, PKM2 activator)
Cc1ccc(S(=O)(=O)N(C)C)cc1NC(=S)NC(=O)C12CC3CC(CC(C3)C1)C2	RORgamma inh 7.1µM, VP16 counter 7.1µM
CCOC(=O)CNC(=O)c1sc(NC(=O)c2ccccc2F)nc1C	RORgamma inh inconclusive, VP16 counter 2.5µM
